Assay results reported in ChEMBL document CHEMBL3988442, “University of Dundee, Small-Polar-MMV Screening Library” (2021).
Among all 48,000 compounds or so, about 13,000 (27%) showed an effect of 50% or more. This is one part of the list.

System: Wolbachia pipientis
Assay: Anti-Wolbachia Cell-Based Screen
Assay type: functional
Parameters: scale not given: in the data most compounds retested in dose-response had high values
Conditions: 5 µM

First: CC(C)c1cc(N2CCC(CCC(=O)NC3CC3)CC2)n2nccc2n1
Second: COc1ccc(N2CCC(NCc3csc(C(C)C)n3)CC2)cc1
The “Percent Effect” value of the first is higher: 7.052% for the first, -0.6873% for the second.

Going from `CCN(Cc1nnsc1Cl)C(C)c1ccc(C#N)cc1` (configuration not stated) to `COc1ccc(CCN2CCCC2Cn2nc(C)nc2C)cc1` (configuration not stated), the “Percent Effect” value falls from 1.58% to -8.655%.

Going from `Cc1nc(C)n(CC2CCCN2Cc2cn3c(C)cccc3n2)n1` (configuration not stated) to `COc1cccc(CN2CCCC2Cn2nc(C)nc2C)c1` (configuration not stated), the “Percent Effect” value rises from -8.673% to 137%.

Compared with `COc1c(C)cnc(CN2CCCCC2Cn2nc(C)nc2C)c1C` (configuration not stated), `COc1cccc(CN2CCCCC2Cn2nc(C)nc2C)c1` (configuration not stated) is higher in “Percent Effect” value: 6.225% for the first, 129.9% for the second.

First: c1cnn(CCNCc2nnc(C3CC3)o2)c1
Second: Cc1ccc(Cl)cc1N1CCC(CNC(=O)CCn2ccnn2)C1 (configuration not stated)
The “Percent Effect” value of the first is lower: -6.862% for the first, 3.758% for the second.

Going from `CN(CCNC(=O)N1CCN(Cc2ccon2)CC1)c1ccccc1` to `Cc1ccccc1C(=O)N1CCN(c2ccc(-n3cncn3)nn2)CC1`, the “Percent Effect” value rises from -8.314% to 17.86%.

First: CCc1nc2c(N3CCC4(CC3)CC(=O)N(CC(C)C)C4)ncnc2o1
Second: COCCN1CCC2(CC1)CN(C(C)=O)c1ccc(C)cc12.O=C(O)C(F)(F)F
The “Percent Effect” value of the first is lower: -4.027% for the first, 24.24% for the second.

Compared with `Cc1nn(C)c(C)c1C1COCCN1C(=O)CSC(C)(C)C` (configuration not stated), `CNC(=O)N1CCOCC1c1c(C)nn(C)c1C` (configuration not stated) is higher in “Percent Effect” value: -11.83% for the first, -10.34% for the second.

Going from `Cc1nn(C)c(C)c1C1COCCN1C(=O)c1ccc(Cl)o1` (configuration not stated) to `CSc1ccc(C(=O)N2CCOCC2c2c(C)nn(C)c2C)o1` (configuration not stated), the “Percent Effect” value rises from 70.94% to 94.08%.

Going from `Cc1nn(C)c(C)c1C1COCCN1C(=O)Cc1cccc(F)c1` (configuration not stated) to `Cc1nn(C)c(C)c1C1COCCN1C(=O)CCc1ccccc1` (configuration not stated), the “Percent Effect” value rises from -20.34% to 95.59%.

Compared with `Cc1nn(C)c(C)c1C1COCCN1C(=O)c1ccccc1` (configuration not stated), `Cc1nn(C)c(C)c1C1COCCN1C(=O)c1n[nH]c2ccccc12` (configuration not stated) is higher in “Percent Effect” value: -4.407% for the first, 16.5% for the second.

First: Cc1nn(C)c(C)c1C1COCCN1C(=O)c1cnc(N)c(Cl)c1 (configuration not stated)
Second: Cc1cc(C)c(C(=O)N2CCOCC2c2c(C)nn(C)c2C)o1 (configuration not stated)
The “Percent Effect” value of the first is lower: 1.304% for the first, 101% for the second.

First: CCN(CC)C(=O)N1CCOCC1c1c(C)nn(C)c1C (configuration not stated)
Second: Cc1nn(C)c(C)c1C1CCCN1C(=O)c1ccc(Cl)o1 (configuration not stated)
The “Percent Effect” value of the first is higher: 7.192% for the first, -7.187% for the second.

Compared with `COCCS(=O)(=O)N1CCN(c2cccc(O)c2)CC1`, `COc1cccc(-n2ccc3nc(N4CCCC4)ncc3c2=O)c1` is lower in “Percent Effect” value: 9.959% for the first, -5.391% for the second.

Compared with `CCS(=O)(=O)NCCNC(=O)c1cc(Cl)c2c(c1)OCCCO2`, `CN(C)S(=O)(=O)c1ccc(CN2CCCC2CO)o1` (configuration not stated) is lower in “Percent Effect” value: 12.52% for the first, -8.26% for the second.

Going from `CCC(CC)CN1CCC(n2cc(C3CCCC3)nn2)CC1` to `c1cc(C2CCCN2Cc2nnnn2C2CC2)cs1` (configuration not stated), the “Percent Effect” value falls from 4.235% to -19.47%.

Going from `CN(Cc1ccc(F)cc1)CC1(O)CCCN(CC(C)(C)C)C1=O` (configuration not stated) to `CN(Cc1ccccc1)CC1(O)CCCN(CC(C)(C)C)C1=O` (configuration not stated), the “Percent Effect” value falls from 55.08% to 2.381%.

Going from `CN(Cc1ccccc1)CC1(O)CCCN(CCC2CCCCC2)C1=O` (configuration not stated) to `CN(C)S(=O)(=O)c1ccc(CN2CCCC2c2ccccc2)o1` (configuration not stated), the “Percent Effect” value rises from -12.81% to 8.974%.

First: CN(c1ncc(S(N)(=O)=O)s1)C1CCc2ccccc2C1 (configuration not stated)
Second: Cc1ccccc1C1CCCN1Cc1ccc(S(=O)(=O)N(C)C)o1 (configuration not stated)
The “Percent Effect” value of the first is lower: 1.957% for the first, 160.2% for the second.

Going from `Cc1c(Br)cccc1C(=O)NCc1cnn(C)c1` to `CCn1cc(Br)c(C(=O)NCc2cnn(C)c2)n1`, the “Percent Effect” value rises from -14.4% to 103.9%.

First: CCn1cc(N)c(C(=O)NCc2cnn(C)c2)n1
Second: CCC(=O)Nc1ccc2c(c1)C1(CCOCC1)CN2CCOC.O=C(O)C(F)(F)F
The “Percent Effect” value of the first is lower: -9.614% for the first, 101.5% for the second.

Going from `COCCN1CC2(CCOCC2)c2cc(NC(=O)C3CC=CC3)ccc21.O=C(O)C(F)(F)F` to `CCCC(=O)Nc1ccc2c(c1)C1(CCOCC1)CN2CCOC.O=C(O)C(F)(F)F`, the “Percent Effect” value rises from 98.06% to 114.8%.

Compared with `CN(C)C(=O)N1CC2(CCOCC2)c2cc(NC(=O)CCO)ccc21`, `COCCN1CCC2(CC1)CC(N1CCOCC1)c1ccc(C)cc12.O=C(O)C(F)(F)F.O=C(O)C(F)(F)F` (configuration not stated) is lower in “Percent Effect” value: -8.643% for the first, -12.46% for the second.

Going from `Cc1noc(C[C@@H]2COC[C@H]3CN(S(=O)(=O)C4CC4)C[C@@H]23)n1` to `Cn1ccnc1CN1C[C@H]2CN(S(C)(=O)=O)CCN2C1=O`, the “Percent Effect” value falls from 6.683% to -9.259%.

Compared with `Cc1ccc(S(=O)(=O)NC(C)C#N)cc1Br` (configuration not stated), `NS(=O)(=O)NCC1(c2ccccc2Br)CC1` is higher in “Percent Effect” value: -6.675% for the first, -0.7264% for the second.

First: COc1ccc(CC(=O)Nc2c(C)nc(N3CCCC3)nc2C)cc1
Second: COc1cccc(Nc2nc(N3CCCC3)nc3c2CNCC3)c1.Cl
The “Percent Effect” value of the first is lower: 3.23% for the first, 154.5% for the second.

Compared with `O=S(=O)(Nc1cnc(N2CCCC2)nc1)c1ccc(F)cc1F`, `O=S(=O)(Nc1cnc(N2CCOCC2)nc1)c1cccc(F)c1` is lower in “Percent Effect” value: 5.953% for the first, -8.595% for the second.

Compared with `CCOCCNc1nc(-c2ccncc2)nc2c1CCNCC2`, `c1csc(CCNc2nc(-c3ccncc3)nc3c2CCNCC3)c1` is lower in “Percent Effect” value: 0.459% for the first, -1.817% for the second.

Going from `COc1cccc(Nc2nc(-c3ccncc3)nc3c2CNCC3)c1.Cl` to `Fc1cccc(Nc2nc(N3CCCC3)nc3c2CNCC3)c1`, the “Percent Effect” value rises from 140.9% to 142.6%.

Going from `Cc1cc(CN(C)C(=O)NC2CCS(=O)(=O)C2)no1` (configuration not stated) to `CN(Cc1ccco1)C(=O)CN1CCCC1c1cccs1` (configuration not stated), the “Percent Effect” value falls from 4.321% to -12.25%.

Compared with `COc1ccc(C2CCCN2Cc2ccc(S(=O)(=O)N(C)C)o2)cc1` (configuration not stated), `CN(C)S(=O)(=O)c1ccc(CN2CCCC2c2ccsc2)o1` (configuration not stated) is higher in “Percent Effect” value: 151.6% for the first, 153.1% for the second.

Compared with `CN(CCC#N)C(=O)CN1CCCC1c1ccsc1` (configuration not stated), `CN(C)S(=O)(=O)c1ccc(CN2CCCC2c2cccs2)o1` (configuration not stated) is higher in “Percent Effect” value: 1.248% for the first, 169.9% for the second.

Compared with `CN(C)S(=O)(=O)c1ccc(CN2CCC(c3ccccc3)C2)o1` (configuration not stated), `CN(C)S(=O)(=O)c1ccc(CN2CCCC2c2ccc[nH]2)o1` (configuration not stated) is higher in “Percent Effect” value: -9.641% for the first, -2.919% for the second.

In the case of `Cc1nccc(-c2cccc(NCc3nc(C(C)C)no3)c2)n1`, the “Percent Effect” value is reported as 4.778%.
